Data published in PubChem BioAssay AID743100 (Vanderbilt Specialized Chemistry Center, 2013).
Active and inactive are the calls of the source.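 How the source made its calls: active means calcium response above 60% of the acetylcholine maximum at human M5, as a positive modulator; inactive means the rest.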

These molecules were tested against Muscarinic acetylcholine receptor M5 (Homo sapiens) (UniProt P08912) (assay: M5 muscarinic receptor positive allosteric modulators, cell-based, single concentration, CHO-K1 hM5, calcium flux (AID 743100)). Details: CHO-K1 hM5, Fluo-4 calcium flux, ACh EC20, active compounds read high; at 10 µM unless noted.
Chain of Muscarinic acetylcholine receptor M5 (Homo sapiens) (P08912 whole entry, looked up): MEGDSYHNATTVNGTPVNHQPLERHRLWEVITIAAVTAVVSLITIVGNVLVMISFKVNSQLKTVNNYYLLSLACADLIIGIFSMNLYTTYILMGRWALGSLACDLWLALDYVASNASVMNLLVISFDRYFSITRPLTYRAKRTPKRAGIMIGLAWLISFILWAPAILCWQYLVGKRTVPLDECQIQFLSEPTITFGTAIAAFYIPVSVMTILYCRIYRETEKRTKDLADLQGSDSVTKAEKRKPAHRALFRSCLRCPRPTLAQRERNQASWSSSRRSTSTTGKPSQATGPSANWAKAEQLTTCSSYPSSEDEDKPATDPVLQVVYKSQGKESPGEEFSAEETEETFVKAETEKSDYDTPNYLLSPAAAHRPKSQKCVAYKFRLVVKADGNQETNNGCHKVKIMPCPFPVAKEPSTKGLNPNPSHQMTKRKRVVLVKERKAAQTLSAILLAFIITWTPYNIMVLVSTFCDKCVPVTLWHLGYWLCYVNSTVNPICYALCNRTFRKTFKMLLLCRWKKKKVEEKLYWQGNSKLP

Row | SMILES | % ACh max response
1 | O=C(C1CCN(S(=O)(=O)c2ccc3[nH]ncc3c2)CC1)N1Cc2ccccc2C1 | 32.5% (inactive)
2 | CCN(Cc1ccc(SC)cc1)C(=O)C1CCN(S(=O)(=O)c2ccc3cn[nH]c3c2)CC1 | 14% (inactive)
3 | CCN(Cc1ccccc1)C(=O)C1CCN(S(=O)(=O)c2ccccn2)CC1 | 36.4% (inactive)
4 | CCN(Cc1ccccc1)C(=O)C1CCN(S(=O)(=O)c2ccc3cnn(C)c3c2)CC1 | 62.3% (active)
5 | CCN(Cc1ccccc1)C(=O)C1CCN(S(=O)(=O)Cc2ccc(Cl)cc2)CC1 | 16% [at 30 µM] (inactive)
6 | CCN(Cc1ccccc1)C(=O)C1CCN(S(=O)(=O)c2ccc(OC)c(OC)c2)CC1 | 56% [at 30 µM] (inactive)
7 | CCN(Cc1ccccn1)C(=O)C1CCN(S(=O)(=O)c2ccc3cn[nH]c3c2)CC1 | 35.1% (inactive)
8 | CCN(Cc1ccc(C(F)(F)F)cc1)C(=O)C1CCN(S(=O)(=O)c2ccc3cn[nH]c3c2)CC1 | 24.2% (inactive)
9 | CCN(Cc1ccccc1)C(=O)C1CCN(S(=O)(=O)c2ccc(C(F)(F)F)cc2)CC1 | 62.6% [at 30 µM] (active)
10 | CN(C)C(=O)C1(Cc2ccccc2)CCN(S(=O)(=O)c2ccc3occc3c2)CC1 | 8.49% (inactive)
11 | CCN(Cc1ccccc1)C(=O)C1CCN(S(=O)(=O)c2ccc3nsnc3c2)CC1 | 77.9% [at 30 µM] (active)
12 | CCN(Cc1ccccc1)C(=O)C1CCN(S(=O)(=O)c2ccc3cn[nH]c3c2)CC1 | 83.1% [at 30 µM] (active)
13 | CCN(Cc1ccccc1)C(=O)C1CCN(S(=O)(=O)c2ccc3occc3c2)CC1 | 82.1% [at 30 µM] (active)
14 | CCN(Cc1ccc(OC)cc1)C(=O)C1CCN(S(=O)(=O)c2ccc3cn[nH]c3c2)CC1 | 32% (inactive)
15 | CCN(Cc1ccccc1)C(=O)C1CCN(S(=O)(=O)c2ccc(Cl)nc2)CC1 | 50.1% [at 30 µM] (inactive)
16 | CCN(Cc1ccccc1)C(=O)C1CCN(S(=O)(=O)c2cccc(OC(F)F)c2)CC1 | 70.2% [at 30 µM] (active)
17 | CCN(CC1CCN(S(=O)(=O)c2ccc3cn[nH]c3c2)CC1)C(=O)c1ccccc1 | 13.7% (inactive)

Row | SMILES | % ACh max response
18 | CCN(Cc1ccccc1)C(=O)C1CCN(S(=O)(=O)c2cccc(Cl)c2)CC1 | 65.3% [at 30 µM] (active)
19 | CC1c2ccccc2CCN1C(=O)C1CCN(S(=O)(=O)c2ccc3[nH]ncc3c2)CC1 (stereo not drawn) | 40.4% (inactive)
20 | CCN(Cc1ccc(OC(F)(F)F)cc1)C(=O)C1CCN(S(=O)(=O)c2ccc3cn[nH]c3c2)CC1 | 40.8% (inactive)
21 | CCN(Cc1ccccc1C(F)(F)F)C(=O)C1CCN(S(=O)(=O)c2ccc3occc3c2)CC1 | 84.8% (active)
22 | CCN(Cc1ccccc1)C(=O)C1CCN(S(=O)(=O)c2cccc(OC)c2)CC1 | 72.2% [at 30 µM] (active)
23 | CCN(Cc1ccccc1)C(=O)C1CCN(S(=O)(=O)c2ccc3ncccc3c2)CC1 | 63.4% [at 30 µM] (active)
24 | CCN(Cc1ccccc1)C(=O)C1CCN(S(=O)(=O)c2ccccc2C)CC1 | 28.6% [at 30 µM] (inactive)
25 | CC1c2ccccc2CCN1C(=O)C1CCN(S(=O)(=O)c2ccc3cn[nH]c3c2)CC1 (stereo not drawn) | 36.3% (inactive)
26 | CCN(Cc1ccccc1)C(=O)C1CCN(S(=O)(=O)Cc2ccccc2Br)CC1 | 5.25% [at 30 µM] (inactive)
27 | CCN(Cc1ccccc1)C(=O)C1CCN(S(=O)(=O)c2ccc(C)s2)CC1 | 68.8% [at 30 µM] (active)
28 | CCN(C(=O)C1CCN(S(=O)(=O)c2ccc(-n3cccn3)cc2)CC1)[C@H](C)c1ccccc1C(F)(F)F | 22.7% (inactive)
29 | [2H]C([2H])(C)N(C(=O)C1CCN(S(=O)(=O)c2ccc3cn[nH]c3c2)CC1)[C@H](C)c1ccccc1 | 94.6% (active)
30 | CCN(Cc1ccccc1)C(=O)C1CCN(S(=O)(=O)c2ccc3c(c2)OCCO3)CC1 | 72.2% [at 30 µM] (active)
31 | CCN(CC1CCN(S(=O)(=O)c2ccc(OC(F)(F)F)cc2)CC1)C(=O)c1ccccc1 | 10.5% (inactive)
32 | CCN(Cc1ccccc1)C(=O)C1CCN(S(=O)(=O)c2cccnc2)CC1 | 34.5% (inactive)
33 | CCN(C(=O)C1CCN(S(=O)(=O)c2ccc(-n3cccn3)cc2)CC1)[C@H](C)c1ccccc1 | 97.5% (active)
